Shown are actives, neighbours in structure and some others; about 1.3% of the full set was active somewhere.
TCR activator: activates T cell receptor signaling | primary human leukocytes, anti-CD3, IL-2 HTRF, 48 h | 330,000 tested, under 10 active | Potency, µM (highest dose often 9.22 µM), usual class: activators
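Readout: HTRF IL-2, Eu-cryptate/d2 antibody pair, 320nm excitation, 665nm emission. Stimulus: a-CD3 beads, no co-stimulation. Cells: primary human leukocytes. Exposure: 48 hr with compound.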
IL2 activator: activates IL-2 in a cell-based reporter assay; IL-2 activation reporter assay, cell-based qHTS; stimulated with anti-CD3/CD4/CD28 beads; in transgenic mouse T cells; activation, % (series mostly up to about 46 µM); 360,000 tested, 0.065% active; in the data active means activation above about 50%; inconclusive means mostly about 30% to 49%
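Quantitative HTS in unstimulated transgenic mouse T cells, with memory T cells as non-tolerant control and PMA/ionomycin as tolerance-bypass control. Compound pretreatment lasted 60 minutes before 18 h bead stimulation; EGFP/DsRed fluorescence read.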
p53 reactivation: restores transcriptional activity of mutant p53 | H1299 p53-A138V BP100-luciferase reporter, luminescence, 24 h | Potency, µM (titrated, usually from 92.2 µM), actives largely listed as activators | 320,000 tested, 0.063% active | AID 504706; further: nearly all actives have a fitted effect of over 45% in size
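H1299 (p53-null), stable ts p53-A138V + BP100-Luc; 1000 cells/well, Opti-MEM/10% FBS; cpd 4 pt, 1:5; 24 h, 37 deg C, 5% CO2; detection reagent 10 min RT; luminescence.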
Mito fusion yeast: inhibitors of mitochondrial division or activators of mitochondrial fusion. S. cerevisiae fusion-defective mutant growth rescue, CellTiterGlo 48 h. Potency, µM (doses to about 46.1 µM), hits mostly activators. 320,000 tested, 0.23% active; further: nearly all actives have a fitted effect of over 45% in size
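Luminescent cell viability in 1536-well qHTS format served as the measure of rescued growth in ts fusion-mutant S. cerevisiae cultured on non-fermentable YPEG for 48 hours at 37C.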
BRCA1 expr act: BRCA1 expression activation; Potency, µM (top dose mostly 46.1 µM), actives largely listed as activators; MCF7-BRCA1-FFLuc reporter, luminescence, 48 h; response scale: scaled: vehicle 0%, 10 µM genistein 100%; 380,000 tested, 1.1% active; further: nearly all actives have a fitted effect of over 80% in size
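Cells: MCF7-BRCA1-FFLuc, 2000/well. Exposure: 48 h, 37 °C, 5% CO2. Read: luminescence, 15 min post-substrate. Controls: genistein 10 microM (maximal activation), DMSO (neutral).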
Hits are given with their value; . = inactive; ? = inconclusive; / = no result given; ! = not active in a repeat; [ ] = another dose, or the depositor's remark. Unless noted, the call rests on the fitted dose curve; in most records, active means well fitted curve in the direction sought with a large enough effect; inconclusive means small, poorly fitted or top-dose-only effect, or another doubt; inactive means no such curve, though single readings can be large; an effect the other way counts as inactive or inconclusive.

SMILES	TCR activator	IL2 activator	p53 reactivation	Mito fusion yeast	BRCA1 expr act
Cc1nn(-c2ccccc2)cc1/C=N/NC(=O)c1cccs1	.	.	.	.	.
CN(C)c1ccc(/C=C/c2ccnc3ccc(Cl)cc23)cc1	/	/	/	/	.
Cc1ccc2c(c1)-c1c(cnn1CC(=O)N1CCN(c3cccc(C(F)(F)F)c3)CC1)CO2	/	/	/	/	.
CNc1ccc(/C=C(\C#N)C(=O)Nc2ccccn2)cc1[N+](=O)[O-]	.	87	.	.	.
O=C(NCCCc1nc2ccccc2n1CCCOc1ccccc1)C1CCCCC1	/	/	/	/	.
O=C1C=C(c2cccc(Cl)c2O)C[C@@H](c2ccc(Cl)cc2)C1	.	.	.	12.6µM	.
COc1cccc(/C=N/n2c(N)nc3ccccc32)c1OC	.	.	.	.	10µM
O=C(NCCc1ccc(F)cc1)c1cccs1	.	.	?	.	11.2µM
O=C(NCc1ccccn1)Nc1ccc(F)cc1F	.	.	.	.	.
Cc1cc(C(=O)Nc2cnc3ccccc3c2)ccc1[N+](=O)[O-]	.	.	.	.	3.2µM
FC(F)Sc1ccc(Nc2ncnc3nc[nH]c23)cc1	.	.	?	.	3.5µM
O=C(CNC(=O)C(c1ccccc1)c1ccccc1)OCC(=O)c1cccc2ccccc12	/	/	/	/	.
CCCCCCC[n+]1c(/C=C/c2ccc(N(C)C)cc2)sc2ccccc21	/	/	/	/	.
Cc1ccc(-c2nnc(-c3ccc(Br)cc3)o2)o1	.	.	?	.	3.2µM
CCCN1CNc2c(c(=O)[nH]c(=S)n2CCc2c(OC)cccc2OC)C1	/	/	/	/	.
Cc1ccc(-c2nc(C=Nc3ccc(O)cc3)c(O)o2)cc1	.	77	.	.	.
CC1(C)CC(=O)c2cc(C(=O)Nc3ccccc3)c(=O)[nH]c2C1	/	/	/	/	.
C/C(=N\NC(=O)c1c(Cl)cnn1C)c1cccc(NC(=O)C(C)C)c1	.	.	.	.	.
Clc1ccc(OCc2nc(-c3ccncc3)no2)c(Br)c1	.	.	?	?	3.98µM
c1ccc(CNc2ncnc3nc(N4CCOCC4)[nH]c23)cc1	/	/	/	/	.
COc1ccc(Nc2nc(C)c(C(C)=O)s2)cc1	/	.	/	/	12.6µM
COc1ccccc1CCNS(=O)(=O)CCNC(=O)c1ccccc1	.	.	.	.	.
Cc1ccc(NC(=O)COC(=O)c2ccccc2OCC(=O)Nc2ccc(Br)cc2)c(C)c1	/	/	/	/	.
COc1ccc(-c2csc(NC(=O)CC(C)C)n2)cc1	.	.	?	.	8.9µM
COc1ccc(-c2nc3ccc(NC(=O)CO)cc3c(=O)n2Cc2cccc(Cl)c2)cc1COc1ccc(NC(C)=O)cc1	/	/	/	/	.
SMILES	TCR activator	IL2 activator	p53 reactivation	Mito fusion yeast	BRCA1 expr act
c1ccn2cc(CSc3nnc4ccccn34)nc2c1	/	.	?	.	?
O=C(NNC(=O)c1cc2ccccc2o1)c1ccc(F)cc1	.	.	.	.	.
O=C(c1cc(-c2ccc(Cl)c(Cl)c2)on1)N1CCCCC1	.	.	?	.	4µM
CN(C)c1cccc(C(=O)N/N=C/c2ccsc2)c1	.	.	?	.	10µM
CCOCc1nnc(NC(=O)c2ccc(OC)cc2)s1	.	.	?	.	13µM
C[N+]1(CC(=O)c2ccc3c(c2)CCCC3)CCOCC1	/	/	/	/	.
O=C(Nc1ccc2nccnc2c1)Nc1ccccc1Cl	.	.	.	.	10µM
Cc1ccc(OCCOc2ccc(Br)cc2)c([N+](=O)[O-])n1	.	.	?	.	3.16µM
Cn1c(Nc2ccccc2)nc2ccccc21	.	.	/	.	.
Cc1ccc(OCc2ccc([N+](=O)[O-])cc2)c([N+](=O)[O-])n1	.	.	.	.	5.01µM
NS(=O)(=O)c1ccc(CCNc2nc3c(-c4cccc(F)c4)nnn3c3ccc(Cl)cc23)cc1	/	/	/	/	.
Cc1ccc(NC(=O)/C(C#N)=C/c2cccs2)c(C)c1	.	.	.	.	4µM
OCc1ccc(-c2nn(Cc3ccccc3)c3ccccc23)o1	.	.	.	21µM!	.
Brc1ccc(-c2csc(-c3c[nH]c4ccccc34)n2)cc1	.	.	45µM	.	.
Cc1ccc(OCCCCn2c(CCNC(=O)C3CCCCC3)nc3ccccc32)cc1	/	/	/	/	.
CCc1ccccc1Nc1nc(-c2cccnc2)cs1	/	.	.	.	?
O=C(c1cccs1)N1CCN(Cc2ccccc2)CC1	.	.	.	.	.
COc1ccc2nc(/C=N/NC(=O)CCNC(=O)OC(C)(C)C)ccc2c1	.	.	?	.	6.3µM
Cc1cccc(C)c1NC(=O)CCCN1C(=O)C(c2ccccc2)Oc2cccnc21 (stereo not given)	.	.	.	12.6µM	.
O=C(c1ccc(Cl)c(Cl)c1)N1CCC(=O)N(C(COCc2cccc(Cl)c2)Cc2ccccc2)CC1 (stereo not given)	.	.	.	35.5µM	.
COc1cc(/C=C(\C#N)c2nc3ccc(C)cc3[nH]2)cc([N+](=O)[O-])c1O	.	.	.	.	7.08µM
Cc1ccc2cccc(NC(=O)c3ccc(-c4cccc(Cl)c4Cl)o3)c2n1	/	/	/	/	.
COc1ccc(CNC(=O)COc2ccc(C)nc2[N+](=O)[O-])cc1	.	.	.	.	.
COc1ccc(N2CC3=C(C2=O)C(c2ccc(O)c(OC)c2)NC(=O)N3C)cc1 (stereo not given)	/	/	/	/	.
COc1ccc2nc(NC(=O)CSc3nnc(-c4ccoc4C)n3C)sc2c1	.	.	?	.	5.6µM
SMILES	TCR activator	IL2 activator	p53 reactivation	Mito fusion yeast	BRCA1 expr act
Cc1nn(C)cc1/C=C/C(=O)c1cccs1	.	.	20µM	.	?
CCOC(=O)c1ccc(NS(=O)(=O)c2cn(C)c(C)n2)cc1	/	/	/	/	.
O=C(CCCC(=O)c1ccc(F)cc1)c1ccc(F)cc1	.	.	?	.	2.51µM
O=C(Nc1cccc(Cl)c1)Nc1ccc2nccnc2c1	.	.	?	.	?
C/C(=N\NC(=O)c1ccc(Cl)cc1)c1cccc(NC(=O)c2cccnc2)c1	.	.	.	/	?
CSc1ccccc1OCc1cc(C(=O)N2CCN(c3ccccc3)CC2C)no1 (stereo not given)	.	.	.	.	12.6µM
CCn1c2ccccc2c2nnc(SCc3ccccc3)nc21	.	.	.	16µM	.
COc1cc2c(cc1OC)C1O[C@](CCCCN3C(=O)c4ccccc4C3=O)(C2)OC2=C1C(=O)c1ccccc1C2=O	/	/	/	.[9.22 µM]	/
OCC[n+]1ccc(/C=C/c2c[nH]c3ccccc23)cc1	.	94.5	.	.	.
CC(=O)c1ccc(NC(=O)CCCc2nc(-c3cccc(C)c3)no2)cc1	/	/	/	/	.
CCCC1(C)Nc2ccccc2-c2nc3ccccc3n21 (stereo not given)	.	.	?	.	8.9µM
CCn1c2ccccc2c2nnc(SCC(N)=O)nc21	/	.	.	.	.
COc1ccc(Cc2nnc(NC(=O)Nc3ccccc3OC)s2)cc1	.	.	.	.	.

Source: PubChem
